PubChem BioAssay AID624305 (National Center for Advancing Translational Sciences (NCATS), 2012)
Inconclusive results are not listed. A call without a number means that no potency is given here. Active and inactive are the calls of the source. Calls come from the whole dose curve; as a rule, active = well fitted activation curve with a large enough effect; inconclusive = small, poorly fitted or top-dose-only effect; inactive = no such curve, though single readings can be large or run the other way.

Experiment: qHTS assay for re-activators of p53 using a Luc reporter: Hit Validation; note: nearly all actives have a fitted effect of over 75% in size
Settings: p53-responsive luciferase reporter cells, luminescence, H1299 line expressing heat-sensitive Ala138Val p53; series mostly up to 46.1 µM
How it was run: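 Hit confirmation with a 1:5 dilution series, at 37 deg C for 24 hrs, in H1299 cells co-expressing temperature-sensitive p53-A138V and p53-responsive luciferase. Nocodazole served as control; luminescence read after 10 min with detection reagent.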
Potency is the fitted concentration of half-maximal effect.

**Q.** With `O=C(NC(=S)NC1CCCCC1)c1ccccc1[N+](=O)[O-]` as the molecule, how does the Potency read?
**A.** inactive

**Q.** Which Potency does the source give for `C/C(=N\NC(=S)NC1CCCCC1)c1ccccc1` here?
**A.** inactive

**Q.** For `CN(C)c1ccc(NC(=O)CCCc2ccccc2)cc1`, which Potency is on record?
**A.** 1460 nM (active)

**Q.** For `O=C(CCc1nc(-c2ccccc2F)no1)NC1CCCCCC1`, which Potency is on record?
**A.** inactive

**Q.** With `N#C/C(=C/c1ccccc1[N+](=O)[O-])c1nc(C2CC2)cs1` as the molecule, how does the Potency read?
**A.** 5800 nM (active)

**Q.** For `Oc1c(CN2CCOCC2)cc(COCc2ccccc2)c2cccnc12`, which Potency is on record?
**A.** inactive

**Q.** For `CCOc1ccc(OCc2cccc(C(=O)N3CCCC3)c2)cc1`, which Potency is on record?
**A.** 517 nM (active)

**Q.** For `COc1cc(NC(=O)CSCc2ccc(Cl)cc2)c(C(=O)O)cc1OC`, which Potency is on record?
**A.** inactive

**Q.** With `O=C(COC(=O)C12CC3CC(CC(O)(C3)C1)C2)Nc1ccc(Br)cc1F` as the molecule, how does the Potency read?
**A.** 14600 nM (active)

**Q.** With `O=[N+]([O-])c1ccc(/C=N/NC(=S)Nc2ccccc2F)o1` as the molecule, how does the Potency read?
**A.** inactive

**Q.** With `COc1ccc(CCNC(=O)/C=C/c2ccc(S(=O)(=O)N3CCOCC3)cc2)cc1` as the molecule, how does the Potency read?
**A.** inactive

**Q.** Which Potency does the source give for `Cc1ccc(-c2nnc(N(C)C(=O)C3CCCO3)s2)cn1` (centres undefined) here?
**A.** inactive

**Q.** Which Potency does the source give for `c1ccc2nc(-c3ccc(N4CCOCC4)cc3)ccc2c1` here?
**A.** 164 nM (active)

**Q.** With `Cn1cc(Cl)c(C(=O)Nc2nc3ccccc3s2)n1` as the molecule, how does the Potency read?
**A.** 231 nM (active)

**Q.** Which Potency does the source give for `COc1ccc(-c2coc3cc(O[C@@H]4O[C@H](CO)[C@@H](O)[C@H](O)[C@H]4O)ccc3c2=O)cc1` here?
**A.** 2910 nM (active)

**Q.** For `O=C(NNC(=S)NC1CCCCC1)c1cccs1`, which Potency is on record?
**A.** inactive

**Q.** With `Cc1ccc2c(c1)CCCN2C(=O)Nc1ccc2c(c1)OCO2` as the molecule, how does the Potency read?
**A.** inactive

**Q.** With `CC(C)C(=O)OCC(=O)Nc1ccc(N=Nc2ccccc2)cc1` as the molecule, how does the Potency read?
**A.** 5800 nM (active)

**Q.** For `Cc1ccc(OCCCNCCO)c(Br)c1`, which Potency is on record?
**A.** inactive
